In ChEMBL document CHEMBL2218924, “A broad activity screen in support of a chemogenomic map for kinase signalling research and drug discovery” (Biochem J, 2013):

What was measured:
[1] = target: Ephrin type-A receptor 4 (Homo sapiens) (UniProt P54764); conditions: at 1 µM
[2] = target: Ephrin type-A receptor 4 (Homo sapiens) (UniProt P54764); conditions: at 10 µM
[3] = target: Ephrin type-A receptor 5 (Homo sapiens) (UniProt P54756); conditions: at 1 µM
[4] = target: T1, Ephrin type-A receptor 8 (Homo sapiens) (UniProt P29322); conditions: at 10 µM
T1 sequence (whole entry): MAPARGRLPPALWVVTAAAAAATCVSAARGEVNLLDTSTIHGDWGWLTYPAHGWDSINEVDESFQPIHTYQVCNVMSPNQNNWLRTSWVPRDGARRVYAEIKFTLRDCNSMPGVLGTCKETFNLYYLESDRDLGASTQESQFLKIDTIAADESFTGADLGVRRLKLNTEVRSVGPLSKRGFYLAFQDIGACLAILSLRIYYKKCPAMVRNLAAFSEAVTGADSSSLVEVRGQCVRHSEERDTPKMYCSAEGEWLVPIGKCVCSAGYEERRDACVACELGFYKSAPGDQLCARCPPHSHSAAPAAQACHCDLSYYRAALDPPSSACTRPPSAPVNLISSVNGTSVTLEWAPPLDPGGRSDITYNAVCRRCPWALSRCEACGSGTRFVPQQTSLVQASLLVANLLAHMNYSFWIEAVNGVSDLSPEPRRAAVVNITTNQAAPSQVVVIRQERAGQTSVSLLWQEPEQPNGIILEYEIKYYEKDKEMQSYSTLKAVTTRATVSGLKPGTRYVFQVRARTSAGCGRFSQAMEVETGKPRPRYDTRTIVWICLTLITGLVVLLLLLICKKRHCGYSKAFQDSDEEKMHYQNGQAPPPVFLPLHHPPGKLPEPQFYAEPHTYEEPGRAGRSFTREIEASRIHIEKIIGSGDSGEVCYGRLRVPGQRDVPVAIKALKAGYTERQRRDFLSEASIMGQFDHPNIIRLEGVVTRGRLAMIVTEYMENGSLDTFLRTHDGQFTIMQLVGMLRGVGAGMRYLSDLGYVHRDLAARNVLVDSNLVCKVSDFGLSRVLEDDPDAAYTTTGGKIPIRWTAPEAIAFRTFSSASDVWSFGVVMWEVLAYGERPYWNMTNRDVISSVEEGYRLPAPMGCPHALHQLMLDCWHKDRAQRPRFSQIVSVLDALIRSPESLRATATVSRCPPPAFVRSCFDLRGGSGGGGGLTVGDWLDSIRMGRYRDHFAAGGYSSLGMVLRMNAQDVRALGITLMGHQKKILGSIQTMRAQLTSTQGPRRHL

[5] = target: T2, Ephrin type-B receptor 1 (Homo sapiens) (UniProt P54762); conditions: at 1 µM
T2 sequence (whole entry): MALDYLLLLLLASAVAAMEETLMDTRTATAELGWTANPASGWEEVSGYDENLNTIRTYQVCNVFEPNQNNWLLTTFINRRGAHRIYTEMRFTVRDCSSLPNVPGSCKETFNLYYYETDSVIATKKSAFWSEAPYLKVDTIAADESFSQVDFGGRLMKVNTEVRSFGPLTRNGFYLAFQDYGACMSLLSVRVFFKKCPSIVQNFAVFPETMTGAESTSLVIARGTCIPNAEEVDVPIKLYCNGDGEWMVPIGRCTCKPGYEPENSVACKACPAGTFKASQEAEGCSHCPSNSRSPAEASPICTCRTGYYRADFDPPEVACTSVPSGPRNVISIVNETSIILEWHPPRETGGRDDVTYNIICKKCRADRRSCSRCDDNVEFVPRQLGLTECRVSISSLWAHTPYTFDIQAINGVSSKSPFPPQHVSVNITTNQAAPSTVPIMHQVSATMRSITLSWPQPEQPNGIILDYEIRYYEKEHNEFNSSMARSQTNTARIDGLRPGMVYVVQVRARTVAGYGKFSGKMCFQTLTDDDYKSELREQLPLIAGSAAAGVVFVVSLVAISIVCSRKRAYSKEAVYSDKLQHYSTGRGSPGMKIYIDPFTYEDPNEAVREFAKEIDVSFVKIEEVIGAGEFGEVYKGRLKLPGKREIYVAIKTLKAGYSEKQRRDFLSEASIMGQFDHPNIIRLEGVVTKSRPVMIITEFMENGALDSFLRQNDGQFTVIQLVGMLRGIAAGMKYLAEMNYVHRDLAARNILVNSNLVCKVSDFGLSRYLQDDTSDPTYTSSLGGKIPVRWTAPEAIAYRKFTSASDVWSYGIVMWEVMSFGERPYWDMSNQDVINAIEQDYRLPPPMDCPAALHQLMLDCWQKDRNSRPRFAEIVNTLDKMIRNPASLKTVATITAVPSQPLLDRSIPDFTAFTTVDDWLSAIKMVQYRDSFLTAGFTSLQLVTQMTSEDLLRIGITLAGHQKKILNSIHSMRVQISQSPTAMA

[6] = target: T2, Ephrin type-B receptor 1 (Homo sapiens); conditions: at 10 µM
[7] = target: T3, Ephrin type-B receptor 2 (Homo sapiens) (UniProt P29323); conditions: at 1 µM
T3 sequence (whole entry): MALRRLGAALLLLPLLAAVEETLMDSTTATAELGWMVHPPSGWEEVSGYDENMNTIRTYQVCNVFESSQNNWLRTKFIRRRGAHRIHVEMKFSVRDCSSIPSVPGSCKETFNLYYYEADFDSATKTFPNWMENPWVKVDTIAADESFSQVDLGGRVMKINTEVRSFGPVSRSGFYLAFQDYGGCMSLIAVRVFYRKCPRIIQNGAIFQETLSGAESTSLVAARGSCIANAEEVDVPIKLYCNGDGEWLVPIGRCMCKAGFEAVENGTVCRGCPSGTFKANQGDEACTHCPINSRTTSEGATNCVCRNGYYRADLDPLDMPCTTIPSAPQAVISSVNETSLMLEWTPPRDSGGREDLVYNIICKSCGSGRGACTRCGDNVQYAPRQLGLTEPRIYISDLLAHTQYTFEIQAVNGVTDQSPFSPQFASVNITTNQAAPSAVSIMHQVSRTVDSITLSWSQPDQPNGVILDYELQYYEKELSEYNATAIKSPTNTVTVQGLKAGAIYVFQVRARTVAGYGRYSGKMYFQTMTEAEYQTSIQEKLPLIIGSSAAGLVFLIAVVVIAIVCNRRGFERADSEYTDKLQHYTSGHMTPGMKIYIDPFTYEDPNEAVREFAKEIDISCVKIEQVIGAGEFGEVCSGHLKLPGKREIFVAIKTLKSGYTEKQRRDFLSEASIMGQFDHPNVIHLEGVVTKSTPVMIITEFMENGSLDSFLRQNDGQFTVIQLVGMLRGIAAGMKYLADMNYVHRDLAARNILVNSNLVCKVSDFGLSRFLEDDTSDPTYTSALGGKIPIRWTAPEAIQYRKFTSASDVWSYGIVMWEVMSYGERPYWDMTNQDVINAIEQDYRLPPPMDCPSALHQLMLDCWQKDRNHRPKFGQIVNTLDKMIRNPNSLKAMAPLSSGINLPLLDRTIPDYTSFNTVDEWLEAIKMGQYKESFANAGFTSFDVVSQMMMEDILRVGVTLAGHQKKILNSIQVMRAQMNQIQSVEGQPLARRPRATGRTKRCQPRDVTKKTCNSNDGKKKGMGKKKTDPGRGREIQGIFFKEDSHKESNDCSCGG

[8] = target: T3, Ephrin type-B receptor 2 (Homo sapiens); conditions: at 10 µM
[9] = target: T4, Ephrin type-B receptor 3 (Homo sapiens) (UniProt P54753); conditions: at 1 µM
T4 sequence (whole entry): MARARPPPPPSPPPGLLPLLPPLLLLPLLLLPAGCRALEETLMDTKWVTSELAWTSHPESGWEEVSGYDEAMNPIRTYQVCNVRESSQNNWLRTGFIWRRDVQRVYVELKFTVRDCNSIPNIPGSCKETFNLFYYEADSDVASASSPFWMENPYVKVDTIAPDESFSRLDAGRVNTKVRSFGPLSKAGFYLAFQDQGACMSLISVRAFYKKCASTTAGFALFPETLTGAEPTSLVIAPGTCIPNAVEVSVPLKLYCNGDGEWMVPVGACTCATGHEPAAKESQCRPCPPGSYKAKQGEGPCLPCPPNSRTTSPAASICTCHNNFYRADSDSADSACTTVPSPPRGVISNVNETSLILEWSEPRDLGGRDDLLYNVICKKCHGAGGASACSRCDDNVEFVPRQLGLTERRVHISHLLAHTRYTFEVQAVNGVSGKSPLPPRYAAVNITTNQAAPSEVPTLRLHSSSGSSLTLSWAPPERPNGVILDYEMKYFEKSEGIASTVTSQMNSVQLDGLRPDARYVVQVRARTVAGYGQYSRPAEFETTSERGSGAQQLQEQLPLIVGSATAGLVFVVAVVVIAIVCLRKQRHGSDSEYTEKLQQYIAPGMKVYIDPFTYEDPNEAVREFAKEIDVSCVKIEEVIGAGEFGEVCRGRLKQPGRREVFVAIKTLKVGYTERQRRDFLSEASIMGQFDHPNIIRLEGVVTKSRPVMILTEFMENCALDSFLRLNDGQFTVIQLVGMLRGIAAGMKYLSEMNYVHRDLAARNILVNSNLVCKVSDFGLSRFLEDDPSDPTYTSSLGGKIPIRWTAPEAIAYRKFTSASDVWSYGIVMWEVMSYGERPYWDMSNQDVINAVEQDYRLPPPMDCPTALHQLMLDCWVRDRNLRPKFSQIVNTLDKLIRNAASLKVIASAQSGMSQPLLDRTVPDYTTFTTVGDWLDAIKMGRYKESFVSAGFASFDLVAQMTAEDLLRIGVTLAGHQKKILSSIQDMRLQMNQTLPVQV

[10] = target: T4, Ephrin type-B receptor 3 (Homo sapiens); conditions: at 10 µM
[11] = target: T5, Ephrin type-B receptor 4 (Homo sapiens) (UniProt P54760); conditions: at 1 µM
T5 sequence (whole entry): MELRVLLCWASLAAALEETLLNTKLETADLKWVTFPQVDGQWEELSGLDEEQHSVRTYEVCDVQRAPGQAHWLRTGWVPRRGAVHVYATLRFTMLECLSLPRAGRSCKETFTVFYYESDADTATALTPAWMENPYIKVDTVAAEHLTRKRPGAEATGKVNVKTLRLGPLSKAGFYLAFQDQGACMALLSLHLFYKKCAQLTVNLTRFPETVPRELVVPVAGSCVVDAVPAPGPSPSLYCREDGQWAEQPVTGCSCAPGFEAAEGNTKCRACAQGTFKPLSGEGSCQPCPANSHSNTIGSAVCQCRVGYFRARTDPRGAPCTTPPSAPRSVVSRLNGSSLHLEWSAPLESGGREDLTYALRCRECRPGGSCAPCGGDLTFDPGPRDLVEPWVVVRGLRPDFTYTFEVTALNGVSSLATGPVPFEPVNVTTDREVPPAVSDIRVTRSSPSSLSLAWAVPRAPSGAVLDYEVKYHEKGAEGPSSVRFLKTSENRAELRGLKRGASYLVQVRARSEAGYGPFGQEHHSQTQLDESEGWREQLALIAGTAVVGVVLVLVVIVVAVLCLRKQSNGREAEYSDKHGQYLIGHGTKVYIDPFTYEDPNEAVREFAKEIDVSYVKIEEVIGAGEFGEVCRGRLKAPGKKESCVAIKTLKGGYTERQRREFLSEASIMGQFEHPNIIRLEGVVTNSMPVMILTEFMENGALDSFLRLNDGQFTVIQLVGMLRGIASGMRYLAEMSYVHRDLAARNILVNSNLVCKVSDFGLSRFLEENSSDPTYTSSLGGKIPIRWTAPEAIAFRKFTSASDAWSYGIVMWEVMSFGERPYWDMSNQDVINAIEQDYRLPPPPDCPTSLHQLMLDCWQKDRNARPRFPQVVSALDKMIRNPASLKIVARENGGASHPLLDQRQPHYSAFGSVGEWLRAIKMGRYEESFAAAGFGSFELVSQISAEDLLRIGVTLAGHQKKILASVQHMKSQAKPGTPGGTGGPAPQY

[12] = target: T5, Ephrin type-B receptor 4 (Homo sapiens); conditions: at 10 µM
[13] = target: Receptor tyrosine-protein kinase erbB-4 (Homo sapiens) (UniProt Q15303); conditions: at 1 µM
Sequence of Receptor tyrosine-protein kinase erbB-4 (Homo sapiens) (Q15303 whole entry): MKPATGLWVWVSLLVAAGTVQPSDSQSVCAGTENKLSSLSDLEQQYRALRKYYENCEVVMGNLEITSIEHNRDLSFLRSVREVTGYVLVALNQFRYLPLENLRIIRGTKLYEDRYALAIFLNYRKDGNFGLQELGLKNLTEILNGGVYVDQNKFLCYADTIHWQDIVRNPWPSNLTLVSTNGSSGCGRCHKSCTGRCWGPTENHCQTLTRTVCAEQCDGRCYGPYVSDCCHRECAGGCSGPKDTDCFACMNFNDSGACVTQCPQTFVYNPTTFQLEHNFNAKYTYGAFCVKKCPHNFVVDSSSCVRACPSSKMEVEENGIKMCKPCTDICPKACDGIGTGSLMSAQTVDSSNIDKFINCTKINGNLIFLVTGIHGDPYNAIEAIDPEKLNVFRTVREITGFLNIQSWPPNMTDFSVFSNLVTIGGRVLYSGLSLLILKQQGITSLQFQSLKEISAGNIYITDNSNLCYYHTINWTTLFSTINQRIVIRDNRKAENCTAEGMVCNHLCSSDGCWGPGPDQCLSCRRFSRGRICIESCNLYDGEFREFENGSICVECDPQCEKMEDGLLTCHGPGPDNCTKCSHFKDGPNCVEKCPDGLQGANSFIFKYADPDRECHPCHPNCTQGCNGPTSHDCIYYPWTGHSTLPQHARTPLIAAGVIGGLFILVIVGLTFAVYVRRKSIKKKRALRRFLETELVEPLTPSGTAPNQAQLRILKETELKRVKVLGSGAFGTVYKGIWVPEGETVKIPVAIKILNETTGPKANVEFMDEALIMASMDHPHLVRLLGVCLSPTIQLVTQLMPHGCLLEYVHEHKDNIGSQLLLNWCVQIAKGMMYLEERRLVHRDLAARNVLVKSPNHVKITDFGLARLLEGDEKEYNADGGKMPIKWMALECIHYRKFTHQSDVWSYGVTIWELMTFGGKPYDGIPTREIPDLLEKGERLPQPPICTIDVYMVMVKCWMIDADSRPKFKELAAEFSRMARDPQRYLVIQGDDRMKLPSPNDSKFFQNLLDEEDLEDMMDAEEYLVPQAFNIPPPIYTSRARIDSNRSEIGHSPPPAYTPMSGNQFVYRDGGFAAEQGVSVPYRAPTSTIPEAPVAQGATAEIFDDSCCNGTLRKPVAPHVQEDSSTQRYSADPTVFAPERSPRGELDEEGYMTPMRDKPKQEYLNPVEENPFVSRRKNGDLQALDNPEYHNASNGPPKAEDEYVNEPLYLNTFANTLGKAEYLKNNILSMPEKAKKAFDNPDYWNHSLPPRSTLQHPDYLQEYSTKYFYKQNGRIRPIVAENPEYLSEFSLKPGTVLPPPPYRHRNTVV

[14] = target: Receptor tyrosine-protein kinase erbB-4 (Homo sapiens) (UniProt Q15303); conditions: at 10 µM
[15] = target: Focal adhesion kinase 1 (Homo sapiens) (UniProt Q05397); conditions: at 1 µM
Sequence of Focal adhesion kinase 1 (Homo sapiens) (Q05397 2-1052 limits assumed): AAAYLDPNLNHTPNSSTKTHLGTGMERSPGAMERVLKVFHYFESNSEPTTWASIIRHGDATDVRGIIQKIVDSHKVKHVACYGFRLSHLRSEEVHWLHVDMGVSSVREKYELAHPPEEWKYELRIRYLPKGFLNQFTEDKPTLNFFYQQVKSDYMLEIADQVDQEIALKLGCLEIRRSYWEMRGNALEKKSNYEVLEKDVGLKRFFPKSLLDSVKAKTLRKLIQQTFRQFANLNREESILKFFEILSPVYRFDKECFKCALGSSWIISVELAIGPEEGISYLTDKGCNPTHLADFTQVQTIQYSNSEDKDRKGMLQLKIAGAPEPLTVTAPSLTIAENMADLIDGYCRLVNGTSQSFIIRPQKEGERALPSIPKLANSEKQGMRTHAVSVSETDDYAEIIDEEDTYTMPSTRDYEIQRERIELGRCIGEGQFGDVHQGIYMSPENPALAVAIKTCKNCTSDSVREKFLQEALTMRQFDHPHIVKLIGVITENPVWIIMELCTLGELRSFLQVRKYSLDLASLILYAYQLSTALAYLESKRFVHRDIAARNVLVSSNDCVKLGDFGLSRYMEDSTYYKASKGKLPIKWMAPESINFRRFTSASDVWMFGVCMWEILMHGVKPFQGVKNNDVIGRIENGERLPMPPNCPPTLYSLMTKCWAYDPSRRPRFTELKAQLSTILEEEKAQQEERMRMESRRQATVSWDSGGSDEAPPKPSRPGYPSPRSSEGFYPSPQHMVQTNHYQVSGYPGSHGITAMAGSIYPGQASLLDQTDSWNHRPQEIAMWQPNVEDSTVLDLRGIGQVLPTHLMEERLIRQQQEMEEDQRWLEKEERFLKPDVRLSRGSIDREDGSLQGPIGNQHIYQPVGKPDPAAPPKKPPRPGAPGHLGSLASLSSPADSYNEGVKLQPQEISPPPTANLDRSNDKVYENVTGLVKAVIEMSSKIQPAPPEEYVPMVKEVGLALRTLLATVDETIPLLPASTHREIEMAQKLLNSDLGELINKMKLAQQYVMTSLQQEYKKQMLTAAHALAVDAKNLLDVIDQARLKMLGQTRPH

Sequence of Ephrin type-A receptor 4 (Homo sapiens) (P54764 whole entry): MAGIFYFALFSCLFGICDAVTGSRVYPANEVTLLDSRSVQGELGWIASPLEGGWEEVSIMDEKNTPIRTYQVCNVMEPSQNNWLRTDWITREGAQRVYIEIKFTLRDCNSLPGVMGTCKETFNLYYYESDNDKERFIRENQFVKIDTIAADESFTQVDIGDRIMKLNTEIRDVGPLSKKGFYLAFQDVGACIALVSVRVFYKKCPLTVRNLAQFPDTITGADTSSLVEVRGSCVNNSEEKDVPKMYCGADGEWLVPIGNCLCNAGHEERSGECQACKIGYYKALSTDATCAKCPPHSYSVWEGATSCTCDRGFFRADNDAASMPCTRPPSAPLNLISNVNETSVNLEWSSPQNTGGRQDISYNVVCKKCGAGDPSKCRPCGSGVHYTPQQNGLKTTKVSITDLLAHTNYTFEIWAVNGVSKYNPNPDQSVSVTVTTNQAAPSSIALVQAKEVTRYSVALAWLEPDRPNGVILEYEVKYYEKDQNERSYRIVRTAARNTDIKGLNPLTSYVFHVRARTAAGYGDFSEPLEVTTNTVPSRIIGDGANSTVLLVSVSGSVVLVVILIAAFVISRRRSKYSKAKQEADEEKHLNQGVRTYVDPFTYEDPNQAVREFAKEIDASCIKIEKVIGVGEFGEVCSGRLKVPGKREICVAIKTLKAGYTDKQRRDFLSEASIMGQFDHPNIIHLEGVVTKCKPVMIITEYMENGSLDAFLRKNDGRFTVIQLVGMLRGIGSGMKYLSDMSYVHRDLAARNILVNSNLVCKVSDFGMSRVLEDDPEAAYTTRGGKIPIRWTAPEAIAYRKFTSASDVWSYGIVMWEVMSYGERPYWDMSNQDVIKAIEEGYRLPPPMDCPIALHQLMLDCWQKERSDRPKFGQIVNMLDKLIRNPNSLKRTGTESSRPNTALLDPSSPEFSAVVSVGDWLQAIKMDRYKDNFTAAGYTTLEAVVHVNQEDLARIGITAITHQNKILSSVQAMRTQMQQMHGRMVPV
Sequence of Ephrin type-A receptor 5 (Homo sapiens) (P54756 whole entry): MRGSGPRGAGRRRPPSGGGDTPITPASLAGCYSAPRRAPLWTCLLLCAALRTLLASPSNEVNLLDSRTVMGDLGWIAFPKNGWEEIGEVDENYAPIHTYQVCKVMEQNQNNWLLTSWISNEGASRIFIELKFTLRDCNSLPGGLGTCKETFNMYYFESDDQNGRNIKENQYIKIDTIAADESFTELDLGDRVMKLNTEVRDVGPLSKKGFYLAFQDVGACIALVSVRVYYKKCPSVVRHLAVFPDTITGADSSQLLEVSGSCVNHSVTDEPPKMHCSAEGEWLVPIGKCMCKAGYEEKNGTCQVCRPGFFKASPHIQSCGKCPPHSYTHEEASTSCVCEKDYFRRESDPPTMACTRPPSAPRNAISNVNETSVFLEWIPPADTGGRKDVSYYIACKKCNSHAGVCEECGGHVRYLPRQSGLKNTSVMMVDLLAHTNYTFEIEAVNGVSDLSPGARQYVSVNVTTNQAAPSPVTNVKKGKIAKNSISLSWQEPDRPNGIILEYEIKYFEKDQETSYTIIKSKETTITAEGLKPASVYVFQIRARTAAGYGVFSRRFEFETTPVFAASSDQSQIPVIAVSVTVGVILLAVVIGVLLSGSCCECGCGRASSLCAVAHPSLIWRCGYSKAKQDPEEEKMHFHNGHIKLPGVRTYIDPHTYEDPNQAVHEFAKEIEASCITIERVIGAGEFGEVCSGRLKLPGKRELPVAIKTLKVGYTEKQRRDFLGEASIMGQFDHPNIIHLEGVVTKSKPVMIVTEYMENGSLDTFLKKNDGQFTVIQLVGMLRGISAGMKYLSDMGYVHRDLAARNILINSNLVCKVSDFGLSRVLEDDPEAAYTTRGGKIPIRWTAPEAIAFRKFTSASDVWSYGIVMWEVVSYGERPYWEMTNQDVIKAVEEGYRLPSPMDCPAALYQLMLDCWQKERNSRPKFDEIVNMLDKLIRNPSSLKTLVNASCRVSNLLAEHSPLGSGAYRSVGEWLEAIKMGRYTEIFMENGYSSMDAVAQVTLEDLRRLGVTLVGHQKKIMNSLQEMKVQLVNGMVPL

## O=C1Nc2ccc(Br)cc2/C1=C\c1cc2c([nH]1)CCCC2
[1]
  residual activity: 106%
[2]
  residual activity: 103%
[3]
  residual activity: 110%
[4]
  residual activity: 101%
[5]
  residual activity: 101%
[6]
  residual activity: 107%
[7]
  residual activity: 111%
[8]
  residual activity: 115%
[9]
  residual activity: 114% (inactive)
[10]
  residual activity: 117%
[11]
  residual activity: 118%
[12]
  residual activity: 132%
[13]
  residual activity: 109%
[14]
  residual activity: 106%
[15]
  residual activity: 78%
